KCNQ2 pot: enhances the rat KCNQ2 potassium channel; O88943; CHO-K1 KCNQ2, FluxOR thallium flux fluorescence; hits give high values; B-score at 10 µM; 310,000 compounds, 0.54% hits;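 active means fluorescence ratio B-score at least 3 SD of library B-scores, with initial fluorescence B-score within 3 of them, cut at about 5.3 in these data; same plate scores as AID 2156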;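 further: B-score of peak minus minimum over baseline fluorescence ratio after K+ and Tl+ stimulus; positive B-score means potentiation of KCNQ2 with more thallium influx and brighter signal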
KCNQ2 block: blocks the rat KCNQ2 potassium channel. 310,000 compounds, 1.1% hits. AID 2156. O88943. B-score at 10 µM. CHO-K1 KCNQ2, FluxOR thallium flux, 20 min; hits give low values;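 active means fluorescence ratio B-score at most minus 3 library SDs, with starting brightness B-score within 2 library SDs, cut at about -5.5 in these data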
Kir21 conf inh: confirmation of mouse Kir2.1 potassium channel inhibitors; 2,300 compounds, 41% hits; Tl flux remaining, % of negative control (hits give low values), % at 10 µM; shares compounds with KCNQ2 pot; AID 2032; Kir2.1-expressing cells, FluxOR thallium flux fluorescence; hits give low values;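 active means Primary-screen hit whose thallium flux fell at least 3 control SD below untreated wells in both duplicates, with normal baseline fluorescence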;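 further: 0% = blank wells without stimulus and 100% = stimulated no-compound controls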
HEK293 ctr: alters thallium flux in parental HEK293 cells, Kir2.1 counter-screen | FluxOR thallium flux fluorescence; 0% = unstimulated blank wells | 2,300 compounds, 19% hits | shares compounds with KCNQ2 pot | FluxOR signal as % of negative control (100 = no effect), % at 10 µM;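 active means dye signal at least 3 control SD above or below untreated wells in both duplicates, raw fluorescence within 3, either direction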;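 further: percent is based on the flux ratio of peak minus minimum fluorescence over baseline F0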
CHO-K1 ctr: counter-screen for KCNQ2 potentiators: effect in parental CHO-K1 cells; shares compounds with KCNQ2 pot; FluxOR thallium flux fluorescence; zero = vehicle mean+3SD, 100% = vehicle-minus-blank window; 1,200 compounds, 43% hits; activity increase over 3SD of controls, % at 10 µM;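 active means signal rise of at least 3 SD above the untreated control mean, in both duplicate wells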;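 further: counter screen of KCNQ2 potentiator hits so any rise reflects channel-independent effects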
KCNQ1 sel pot: human KCNQ1 counter-target activity of KCNQ2 potentiators | 1,200 compounds, 28% hits | CHO KCNQ1 stable, FluxOR thallium flux fluorescence; beyond 3SD, as % of vehicle-control signal | shares compounds with KCNQ2 pot | activation over 3SD threshold, % at 10 µM;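 active means fluorescence ratio rise of at least 3 SD of vehicle wells above their mean, in both replicate wells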;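 further: 0% = vehicle mean plus 3 SD and 100% = vehicle minus unstimulated blank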
Target sequence (P51787 whole entry, looked up): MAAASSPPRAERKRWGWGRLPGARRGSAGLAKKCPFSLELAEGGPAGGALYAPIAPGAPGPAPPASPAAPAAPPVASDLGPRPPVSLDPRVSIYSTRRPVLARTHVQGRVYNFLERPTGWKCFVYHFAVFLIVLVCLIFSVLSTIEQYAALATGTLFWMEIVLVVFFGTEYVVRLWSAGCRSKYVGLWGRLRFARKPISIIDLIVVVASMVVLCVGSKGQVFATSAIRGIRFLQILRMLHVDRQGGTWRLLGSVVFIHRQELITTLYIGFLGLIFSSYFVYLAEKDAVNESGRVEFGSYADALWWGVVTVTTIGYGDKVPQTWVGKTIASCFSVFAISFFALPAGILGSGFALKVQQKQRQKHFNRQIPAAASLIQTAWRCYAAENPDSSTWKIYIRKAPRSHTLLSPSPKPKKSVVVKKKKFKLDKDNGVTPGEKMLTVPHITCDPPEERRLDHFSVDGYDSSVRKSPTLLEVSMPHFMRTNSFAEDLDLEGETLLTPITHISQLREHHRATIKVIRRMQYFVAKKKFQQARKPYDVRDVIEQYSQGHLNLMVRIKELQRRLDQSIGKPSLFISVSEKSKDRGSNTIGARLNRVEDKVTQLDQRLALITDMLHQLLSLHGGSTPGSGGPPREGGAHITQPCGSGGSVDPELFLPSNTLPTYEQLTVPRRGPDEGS
KCNQ2 pot conf: rat KCNQ2 channel potentiator confirmation | shares compounds with KCNQ2 pot | 1,200 compounds, 68% hits | CHO-KCNQ2 cells, FluxOR thallium flux fluorescence | potentiation, less the hit threshold, % at 10 µM | AID 2287;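 active means fluorescence ratio rising 3 SD or more over the vehicle control mean in both replicates, plus primary screen hit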;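 further: peak minus minimum thallium fluorescence divided by baseline after K/Tl stimulus; 0% = vehicle mean plus 3 SD and 100% = vehicle minus unstimulated blank difference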
Kir2-1 sel: selectivity of KCNQ2 potentiators: effect on mouse Kir2.1; 1,200 compounds, 2% hits; shares compounds with KCNQ2 pot; AID 2345; activity over 3SD threshold, % at 10 µM; HEK293 Kir2.1, FluxOR thallium flux fluorescence;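 active means fluorescence ratio rise of at least 3 SD above the vehicle-control mean, seen in both replicates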;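 further: 0% = vehicle mean plus 3 SD and 100% = vehicle minus no-stimulus blank window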
KCNQ2 W236L pot: potentiates the retigabine-insensitive rat KCNQ2 W236L mutant channel. shares compounds with KCNQ2 pot. CHO KCNQ2-W236L, automated patch clamp current. current increase over 3SD of negative controls (%), hits give high values, % at 25 µM. 940 compounds, 10% hits. AID 2558;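 active means current increase at least 3 SD of the untreated controls above them in both duplicate recordings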
Starred values were filed as active, the others as inactive. The list is not random: actives were taken first. Their share in the collection is about 1.6%.

CCCCCSc1cc(OC)c(CCN)cc1OC was read as KCNQ2 block inactive, Kir21 conf inh 46%* and HEK293 ctr inactive.
`CCCCOCCCN1C(C)=CC(=C2C(=O)NC(=S)NC2=O)C=C1C` gave KCNQ2 pot 0.14 and KCNQ2 block inactive.
`CCOc1ccc(N2C(=O)NC(=O)/C(=C/c3cnc(SC)nc3)C2=O)cc1` gave KCNQ2 pot 0.58 and KCNQ2 block inactive.
For CCCCn1c(=O)c(C(=O)NCCc2ccccc2)c(O)c2ccccc21 the results were KCNQ2 block inactive.
COc1ccc(CNCCc2c(C)[nH]c3ccc(OC(F)(F)F)cc23)c(OC)c1 was read as KCNQ2 block inactive, Kir21 conf inh inactive and HEK293 ctr inactive.
For CC(NCc1ccc(Cl)cc1Cl)C(O)c1ccccc1 (configuration not stated) the results were KCNQ2 block inactive, Kir21 conf inh 16%* and HEK293 ctr inactive.
`Oc1ccc(C(=C(Cl)Cl)c2ccc(O)cc2)cc1` gave KCNQ2 pot 11*, KCNQ2 block inactive, Kir21 conf inh 38%*, HEK293 ctr inactive, CHO-K1 ctr 47*, KCNQ1 sel pot -7, KCNQ2 pot conf 0.8*, Kir2-1 sel -100 and KCNQ2 W236L pot inactive.
CCNc1nc(Cl)nc(NC(C)C)n1 was read as KCNQ2 pot 1.4 and KCNQ2 block inactive.
Screening COC(=O)C1=C(c2cc3ccccc3o2)C[C@@H]2CC[C@H]1N2C(=O)N1CCC(C)CC1 returned KCNQ2 block inactive.
`COc1ccc(CCNCc2ccccc2)cc1` gave KCNQ2 pot 1.3 and KCNQ2 block inactive.
`CON(C)C(=O)Nc1ccc(Cl)cc1` gave KCNQ2 block inactive.
`CC/C(=C\C=C\[C@@H]1C=C[C@@H]2CCC[C@H]2[C@@H]1C(=O)c1ccc[nH]1)[C@@H]1O[C@@H]([C@@H](C)C(=O)O)CC[C@@H]1C` gave KCNQ2 pot 28*, KCNQ2 block inactive, CHO-K1 ctr -14, KCNQ1 sel pot -19, KCNQ2 pot conf 74*, Kir2-1 sel -48 and KCNQ2 W236L pot inactive.
Screening Cc1ccc2[nH]c(C)c(CCNCc3ccco3)c2c1 returned KCNQ2 pot 0.72 and KCNQ2 block inactive.
For CCCC(=O)c1c(O)[nH]c(=O)[nH]c1=O the results were KCNQ2 block inactive.
`COc1cc(C)c(-c2nc(CN3C[C@@H]4C[C@@H](C3)c3cccc(=O)n3C4)c(C)o2)cc1C` gave KCNQ2 pot -5.8 and KCNQ2 block -5.8*.
Screening O=c1[nH]c(=S)n(-c2ccc(Cl)cc2)c(O)c1/C=N/N1CCOCC1 returned KCNQ2 block inactive.
COc1ccc(OP(=O)(Nc2ccccc2)Nc2ccccc2)cc1 was read as KCNQ2 block inactive.
For Clc1cc(Cl)cc(NC2=NCCS2)c1 the results were KCNQ2 pot 3.6 and KCNQ2 block inactive.
For O=C(Cn1ncc2c3ccccc3n(Cc3cccc(Cl)c3)c2c1=O)N1CCC2(CC1)OCCO2 the results were KCNQ2 pot 13*, KCNQ2 block inactive, Kir21 conf inh inactive, HEK293 ctr inactive, CHO-K1 ctr 109*, KCNQ1 sel pot -18, KCNQ2 pot conf 58*, Kir2-1 sel -28 and KCNQ2 W236L pot inactive.
COc1cccc(CNCCc2ccccc2)c1OC was read as KCNQ2 pot 1.7 and KCNQ2 block inactive.
For CCC1(CC)C(=O)NC(=Nc2cccc(C(F)(F)F)c2)NC1=O the results were KCNQ2 pot 1.4 and KCNQ2 block inactive.
Screening O=P(O)(O)/C=C(\Cl)c1ccccc1 returned KCNQ2 block inactive.
For O=C1NC(=O)C2(Cc3ccccc3N3CCCC32)C(=O)N1c1cccc(Cl)c1 (configuration not stated) the results were KCNQ2 block inactive.
Cc1c2cnn(CC(=O)N3CCC4(CC3)OCCO4)c(=O)c2c(C)n1Cc1ccc(F)cc1 was read as KCNQ2 pot 2.2 and KCNQ2 block inactive.
O=C1C(=O)c2ccccc2-c2ccccc21 was read as KCNQ2 pot 6.2*, KCNQ2 block inactive, Kir21 conf inh inactive, HEK293 ctr inactive, CHO-K1 ctr -5, KCNQ1 sel pot -15, KCNQ2 pot conf -2, Kir2-1 sel -29 and KCNQ2 W236L pot 3.4%*.
COc1cc(/C=C2/C(=O)NC(=O)N(c3ccccc3)C2=O)ccc1O was read as KCNQ2 pot 0.42 and KCNQ2 block inactive.
Screening O=P(Nc1ccccc1)(Nc1ccccc1)Oc1ccccc1 returned KCNQ2 block inactive.
Screening CCc1ccc(CN2CCN(Cc3ccc(SC)cc3)CC2)cc1 returned KCNQ2 block inactive, Kir21 conf inh 27%* and HEK293 ctr inactive.
Screening O=c1[nH]cc(COCC(F)(F)C(F)(F)C(F)(F)F)c(=O)[nH]1 returned KCNQ2 block inactive.
For CC(Cc1ccccc1)NCCC(=O)NC(C)Cc1ccccc1 (configuration not stated) the results were KCNQ2 block inactive.
For O=c1cccc2n1CC1CC2CN(Cc2cccc(Cl)c2Cl)C1 (configuration not stated) the results were KCNQ2 block inactive, Kir21 conf inh 38%* and HEK293 ctr inactive.
Screening CCCCCCN=Cc1c(O)n(C)c(=O)n(C)c1=O returned KCNQ2 pot 1.2 and KCNQ2 block inactive.
For O=C(C1CCC(=O)N1Cc1ccccc1Cl)N1CCC2(CC1)OCCO2 (configuration not stated) the results were KCNQ2 pot 1.5 and KCNQ2 block inactive.
`Cc1ccc(-c2cc(-c3ccccc3)cc(-c3ccccc3)[n+]2-c2ccc(C(=O)O)cc2)cc1` gave KCNQ2 block inactive.
Cc1cc(OCCN2CC2)c2ccccc2n1 was read as KCNQ2 block inactive.
For CCOc1cccc(CNCCc2c(C)[nH]c3ccc(OC(F)(F)F)cc23)c1O the results were KCNQ2 block inactive, Kir21 conf inh 22%* and HEK293 ctr inactive.
Screening O=c1cccc2n1CC1CC2CN(Cc2c(F)cccc2Cl)C1 (configuration not stated) returned KCNQ2 pot 0.97 and KCNQ2 block inactive.

Screens: PubChem, Johns Hopkins Ion Channel Center
